About 2,500 (0.74%) of roughly 340,000 compounds were called active. Shown is part of a subset that was picked to be rich in actives. Values without a mark were called inactive.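 How the source made its calls: active means inhibition above about 55% (limit read from the data); inactive means the rest.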

A short description of this assay: Gli-Sufu pathway antagonists, primary screen, luciferase luminescence, Sufu-KO-LIGHT cells, uHTS (AID 588413).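 Further: 0% = DMSO-treated cells and 100% = wells with medium but no cells.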 Conditions: Sufu-KO-LIGHT fibroblasts, Gli luciferase reporter luminescence; at 5 µM; hits give high values. (In general: In a reporter assay the amount or activity of a reporter protein is the signal.)
One may read the inhibition as the drop in the measured response relative to a control, in per cent. Regarding `COc1cc(C(=O)N2CCN(C3CCC(C)CC3)CC2)cc(OC)c1OC` (stereo not given), the inhibition is 5.83%.

`Cc1cccc(N2CC(C(=O)Nc3ccccc3N3CCCC3)CC2=O)c1C` (stereo not given): the inhibition was -3.8%. Take `CCOc1cc(C2/C(=C(/O)c3ccc(S(=O)(=O)N4CCCCC4)cc3)C(=O)C(=O)N2CCOC)ccc1O` (stereo not given): the inhibition is -6.41%. With `O=c1c2ccccc2nc2n1C(CSCc1ccccc1)CS2` (stereo not given), the inhibition is 41.5%. The same measure for `O=C(O)CCCn1cc(NC(=O)COc2cccc(Cl)c2)cn1`: 62.4% (active); for `CCN(CC)S(=O)(=O)c1ccc(N(C)Cc2cccc(OC)c2OC)nc1`: 1.8%. On to `Nc1ccc(N=Nc2ccccc2Cl)c(N)n1`, for which the inhibition was -22.2%. The same measure for `CCCCOC(=O)CNc1nnc(SCC(=O)OCC)[nH]c1=O`: -6.62%.

As for `Cc1ccc(OS(=O)(=O)c2ccc(-c3csc(C)n3)s2)c(C)c1`, the inhibition was -1.77%. With `CCC(=O)N1CCc2cc(Br)c(S(=O)(=O)NCCN3CCCCC3CC)cc21` (stereo not given), the inhibition is -20.7%. The same measure for `Fc1ccc2[nH]c3c(N4CCN(Cc5ccc6c(c5)OCO6)CC4)ncnc3c2c1`: -4.16%; for `CC(C)N(C(=O)CN1CCN(S(=O)(=O)c2ccc(Br)s2)CC1)C(C)C`: -1.96%. The same measure for `CCC(Cc1ccccc1)NC(=O)C1CCCCC1` (stereo not given): 63.1% (active). The same measure for `CCOC(=O)C1CCCN(C(=O)C2CCN(S(=O)(=O)c3ccc(Cl)c(C(F)(F)F)c3)CC2)C1` (stereo not given): 3.88%; for `O=C(CSCc1ccccc1)N1CCc2ccccc21`: -87.8%; for `COCCCN(C(=O)CSCc1ccc(C)cc1)c1c(N)n(Cc2ccccc2)c(=O)[nH]c1=O`: -6.23%. Turning to `Cc1ccc(C(=O)NC(=S)NCCN2CCOCC2)cc1`, the inhibition was -9.17%. On to `Cc1ccc2cc(/C=N/Nc3ccc(C(=O)O)cc3)c(Cl)nc2c1`, for which the inhibition is -101%. The same measure for `O=C1C=C(c2ccnc3cc(Cl)ccc23)C[C@@H](c2ccc3c(c2)OCO3)C1`: 66.7% (active); for `COc1ccccc1CN1CCN(C(c2ccccc2)c2ccccc2)CC1`: 25.4%. The same measure for `CCN(CC)CCNC(=O)c1ccc(NC(=O)c2cc(-c3ccncc3)nc3ccccc23)cc1`: 64.3% (active). The same measure for `CCCc1c(C(=O)Nc2ccc(F)cc2)cnn1-c1ccccc1`: -12.3%. As for `CNc1ccc(SC#N)cc1`, the inhibition is 60.3% (active). With `O=C(c1snnc1-c1ccccc1)N1CCOCC1`, the inhibition was 9.83%. On to `O=C(NCCCNC(=O)NC1CCCCC1)NC1CCCCC1`, for which the inhibition is 0.18%. `CCNc1nc(SCCOc2ccccc2)nc(N(C)C)n1`: the inhibition is 17.6%. `COCCn1c(C)cc(C(=O)COC(=O)/C=C/c2cccc(OC)c2)c1C`: the inhibition was 0.01%.

Turning to `Cc1ccc(S(=O)(=O)N(C)C)cc1NC(=O)C1Cc2ccccc2CN1C(=O)c1ccco1` (stereo not given), the inhibition was -7.42%. As to `C=CC(=O)Nc1ccc(Nc2ccnc(Nc3ccc(N4CCN(C)CC4)cc3)n2)cc1`, the inhibition is 21.8%.

Turning to `COc1ccc(-c2c(C#Cc3ccsc3)c3cc(-c4ccc(CN5CCOCC5)cc4)ccc3n2C)cc1`, the inhibition was 9.39%. `CC1(C)CC(N2CCN(C(c3ccccc3)c3ccccc3)CC2)=CC(=[N+]2CCCCC2)C1`: the inhibition is 89.2% (active). The same measure for `Cn1ccsc1=NC(=O)c1cc(S(=O)(=O)N2CCOCC2)ccc1Cl`: -4.66%. For the compound `CCN(CC)S(=O)(=O)c1ccc(OC(C)C)c(N)c1`, the inhibition is -7.56%. Consider `Cc1ccc(Cl)cc1-c1ccc(/C=N/n2cnnc2)o1`, for which the inhibition was 20.2%. For the compound `CCS(=O)(=O)N1CCCC(C(=O)NCCCN(C)Cc2ccccc2)C1` (stereo not given), the inhibition is 9.61%. The same measure for `CC(=O)c1c(O)cc2n(c1=O)-c1ccc(Cl)cc1C2(C)C`: -0.02%; for `Nc1nc(SCC(=O)Nc2ccc(Cl)c([N+](=O)[O-])c2)n[nH]1`: -5.39%; for `COc1ccc(C(=O)OCC(=O)NCC2CCCO2)cc1[N+](=O)[O-]` (stereo not given): -0.12%.

As for `COc1cccc(NC(=S)NC(=O)c2c(Cl)c(C)nn2C)c1`, the inhibition was -24.8%.

Take `O=C(CCNC(=O)c1ccc(Br)cc1)NCC(c1ccco1)N1CCCCC1` (stereo not given): the inhibition is 2.12%.

As to `CC1(C)Cc2c(cnn2-c2cccc(F)c2)C(NC(=O)c2cc[n+]([O-])cc2)C1` (stereo not given), the inhibition is -1.99%. The same measure for `O=C(Nc1ccc(S(=O)(=O)Nc2nccs2)cc1)c1cc(-c2ccncc2)nc2ccccc12`: 0.2%. Consider `CC(=O)c1ccc(S(=O)(=O)NC2CC(=O)N(c3ccc4c(c3)OCCO4)C2)cc1` (stereo not given), for which the inhibition was -3.34%. The same measure for `COC(=O)CC(CC(=O)OC)n1cccc1`: 6.12%; for `CCOC(=O)c1ccc(NC(=O)Cn2cnc3cc(C)c(C)cc32)cc1`: 65% (active); for `CC1CCCN(C(=O)Cn2c(=O)oc3ccccc32)C1` (stereo not given): 1.13%. The same measure for `COc1ccc(N(CC(=O)Nc2ccc(F)c(F)c2)S(=O)(=O)c2c(C)[nH]c(=O)[nH]c2=O)cc1`: -1.05%; for `CCc1cc2cc(OC)ccc2nc1SCC(=O)Nc1cc(OC)c(OC)cc1C(=O)O`: -8.77%. Take `O=C1CSC(=O)N1CCOCCN1C(=O)CSC1=O`: the inhibition is -19.6%. The same measure for `COc1ccc(Cc2nnc(N/N=C/c3ccccc3O)[nH]c2=O)cc1OC`: 88.1% (active); for `CN(CC(=O)Nc1cccc(F)c1)C(=O)C1=COCCO1`: -13.3%; for `CC1(C)CC(=O)C=C(N2CCOCC2)C1`: -5.06%. On to `CC(OC(=O)c1ccc([N+](=O)[O-])cc1)C(=O)NCC1CCCCC1` (stereo not given), for which the inhibition is 6.02%. The same measure for `CCOc1ccc(NC(=O)c2ccc(NC(=O)CN3C(=O)C(=O)N(CC(C)C)C3=O)cc2)cc1`: -34.9%. The same measure for `O=C1Nc2ccc(Br)cc2/C1=N/N=C/C1=C(N2CCOCC2)C(=C\c2ccccc2)/CC1`: 20.5%; for `Oc1c(CN2CCCC2)cc(COCc2ccccc2)c2cccnc12`: 77.7% (active); for `Cc1ccccc1NC(=O)Cn1cc(C(=O)C2CC2)c2ccccc21`: -3.91%. `Cc1ccc(C(=O)C(=S)N2CCOCC2)cc1`: the inhibition is -12.9%.

Turning to `CC(=O)c1c(C)[nH]c(C(=O)OCC(=O)Nc2sc3c(c2C#N)CCCC3)c1C`, the inhibition was 69.3% (active).

In the case of `CCCCCCCCCCOC(=O)Cn1c(COc2ccc(C)cc2)[n+](C)c2ccccc21`, the inhibition was 83.1% (active). The same measure for `CCC1([N+](=O)[O-])COC(c2ccc(C(C)C)cc2)OC1` (stereo not given): -31.9%. The same measure for `COc1ccccc1N1CCN(Cc2ccc(OC)c3ccccc23)CC1`: 10.6%. In the case of `Cc1ccc(C)c(OCC(=O)NNC(=O)C2CCC2)c1`, the inhibition is 3%. With `Cc1cc(C)nc(N/N=C/c2c(CO)cnc(C)c2O)n1`, the inhibition was 0.23%. As to `Cc1ccccc1CS(=O)(=O)CC1(O)CCN(C(=O)c2cccc(C(F)(F)F)c2)CC1`, the inhibition was 0.32%. In the case of `CCn1c(/C=C/c2ccc([N+](=O)[O-])o2)nc2ccccc2c1=O`, the inhibition is 80% (active). As for `Cc1ccc(C(=O)Nc2sc(Cc3ccc4c(c3)OCO4)c(C)c2C(N)=O)cc1`, the inhibition is -1.06%. The same measure for `O=C(NC(Nc1nc2ccc([N+](=O)[O-])cc2s1)(C(F)(F)F)C(F)(F)F)c1ccccc1`: 87.4% (active); for `Cn1c(CCN2CCCC2)nc2cc(NS(=O)(=O)c3ccccc3)ccc21`: 12.8%; for `C[C@H](CO)N1C[C@H](C)[C@@H](CN(C)Cc2ccc(-c3ccccc3)cc2)Oc2ccc(NC(=O)Cn3cnnn3)cc2C1=O`: -7.22%. The same measure for `COc1cccc(Oc2ccc(N)cc2)c1`: -23.1%; for `Cc1nn(C)c(Cl)c1CN1CCC(n2nccc2NC(=O)C2CCCC2)CC1`: 61.7% (active). The same measure for `O=[N+]([O-])c1cc([N+](=O)[O-])c(Oc2cc(F)cc(F)c2F)cc1NN1CCCCC1`: -2.49%; for `COc1cc(C)cc(CN2CCC(Cc3ccccc3)CC2)c1O`: 15.5%; for `COCCn1cnnc1SCC(=O)Nc1cccc(S(=O)(=O)N2CCCCC2)c1`: -21.3%. With `O=C(c1cc(COc2ccc(F)c(F)c2)on1)N1CCOCC1`, the inhibition was -41.7%.

For `CCOC(=O)[C@H]1[C@H]2COc3ccc(Cl)cc3[C@@H]2N2C(=O)c3cc(C)ccc3NC(=O)[C@@]12C`, the inhibition was 1.26%.

For `COc1ccc(OC)c(Cc2cnc3nc(N)nc(N)c3c2C)c1`, the inhibition is 63.1% (active). Consider `CC(C)Oc1ccc(C(=O)NC(C)(C)CO)cc1`, for which the inhibition was -9.97%. The same measure for `C=CCn1c(Oc2ccc(C(=O)OC)cc2)nc2c1c(=O)n(C)c(=O)n2C`: 1.23%. The same measure for `Cc1ccc(-c2ccc(=O)n(CC(=O)NCCCN3CCCCC3)n2)cc1`: 5.01%; for `C=CCOC(=O)C1=C[C@H](c2ccc(Br)cc2)C[C@H](OCCCCO)O1`: -1%; for `O=c1c2ccccc2nc2n1C(CSCc1cccc(C(F)(F)F)c1)CS2` (stereo not given): 65.9% (active).

Consider `Cc1ccccc1NC(=O)NC1(C(=O)N2CCCC2)CCCCC1`, for which the inhibition is 44.2%.

For the compound `O=C(CCS(=O)(=O)c1cccc2nonc12)NCCc1ccccc1Cl`, the inhibition was 4.43%.

For the compound `CCCc1nc(N)nc2c1C(=O)CC(C)(C)C2`, the inhibition was 77.6% (active). Take `COc1ccccc1/C=C/CN1CCC(CO)(Cc2ccccc2)CC1`: the inhibition was 65.4% (active).

As for `Cn1c(=O)[nH]c2c(c(C(=O)O)nn2C)c1=O`, the inhibition is -2.41%. The same measure for `COc1ccc(C(=O)Nc2ccnn2C2CCN(Cc3ccncc3)CC2)cc1`: -4.23%.

As to `CC1=Nn2c(nnc2-c2ccccc2)SC1`, the inhibition was 5.28%.

The values above are taken from PubChem BioAssay AID588413 (Sanford-Burnham Center for Chemical Genomics, 2011).
